This note sets out measurements from PubChem BioAssay (NCI).

Among the test systems are RPMI-8226 leukemia; OVCAR-5 ovarian; OVCAR-4 ovarian; SK-OV-3 ovarian; IGROV1 ovarian; OVCAR-3 ovarian; HS 578T breast; NCI/ADR-RES ovarian; T-47D breast; BT-549 breast; MDA-MB-435 melanoma; SW-620 colon; MCF7 breast; HCT-116 colon; HCC-2998 colon; KM12 colon; OVCAR-8 ovarian.
What all share (experiment): NCI-60 one-dose screen, 48 h (100 = growth as untreated, 0 = no growth, -100 = all killed)
Common to all, as to conditions: 10 µM unless noted

Structures are written as SMILES. Compounds without any hit were thinned out: in the full panel of roughly 83,000, 20% have a hit.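 In brief: 96-well plates, 48 h treatment, single concentration, percent growth endpoint.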 Unmarked numbers belong to inactive results. Activity calls are given as the source filed them. The calls were made as follows: active = growth percent below 10; inactive = the rest.

For the molecule `Nc1ccc2c3c(cccc13)-c1ccccc1-2`, the growth in the test with RPMI-8226 leukemia was 33.9%; in the test with OVCAR-5 ovarian, 99.8%; in the test with OVCAR-4 ovarian, 86.1%; with SK-OV-3 ovarian, 99.6%; in the test on IGROV1 ovarian, 84%; with OVCAR-3 ovarian it was 88.4%. The growth in the test with HS 578T breast was 89.2%; with NCI/ADR-RES ovarian, 95.2%; in the test with T-47D breast, 92.3%; in the test with BT-549 breast, 71%; with MDA-MB-435 melanoma, 96.5%; in the test on SW-620 colon, 102%. Moreover, the growth in the test with MCF7 breast is 88.8%; in the test with HCT-116 colon, 92.2%; in the test on HCC-2998 colon, 103%; in the test with KM12 colon, 87.8%.
As to `COc1cc(Oc2cc(-c3cccnc3)ccc2NC(=O)Nc2ccc(F)cc2F)cc(OC)c1OC`, the growth in the test with RPMI-8226 leukemia is 93.6%; in the test with OVCAR-5 ovarian it was 117%; in the test on OVCAR-4 ovarian it was 113%; in the test with SK-OV-3 ovarian, 89.1%; in the test with IGROV1 ovarian it was 116%; in the test on OVCAR-3 ovarian, 102%. For the same molecule, the growth in the test on HS 578T breast was 99.9%; with NCI/ADR-RES ovarian, 95.2%; with T-47D breast, 71.5%; in the test with BT-549 breast, 103%; in the test on MDA-MB-435 melanoma, 109%; with SW-620 colon, 104%. Further, the growth is 97.8% with HCT-116 colon, 106% in the test on HCC-2998 colon and 108% in the test on KM12 colon.
In the case of `Cc1cc(CC(=O)O)n(C)c1C(=O)c1ccc(Cl)cc1`, the growth with RPMI-8226 leukemia was 103%; with OVCAR-8 ovarian it was 97.7%; with OVCAR-4 ovarian, 119%; in the test on SK-OV-3 ovarian, 119%; with IGROV1 ovarian, 114%; in the test on OVCAR-3 ovarian, 118%. The growth is 110% in the test on HS 578T breast; 97.8% in the test with NCI/ADR-RES ovarian; 101% with BT-549 breast; 106% with MDA-MB-435 melanoma; 103% with SW-620 colon; 120% in the test with MCF7 breast. The figures for the growth in the test on HCT-116 colon, in the test on HCC-2998 colon and with KM12 colon were 102%, 108% and 105%, respectively.
As for `CCCCOc1ccc(C(C)(C)c2ccc(OCCCC)cc2)cc1`, the growth with RPMI-8226 leukemia is 91%; in the test with OVCAR-5 ovarian it was 109%; with OVCAR-4 ovarian it was 108%; with SK-OV-3 ovarian, 94.6%; in the test with IGROV1 ovarian, 103%; in the test with OVCAR-3 ovarian it was 106%. The growth with HS 578T breast was 105%; in the test on NCI/ADR-RES ovarian, 101%; in the test with T-47D breast, 90.2%; in the test with BT-549 breast, 106%; in the test with MDA-MB-435 melanoma, 117%; in the test with SW-620 colon it was 112%. Also, the growth with MCF7 breast is 104%; in the test with HCT-116 colon it was 95.8%; in the test on HCC-2998 colon, 105%; with KM12 colon, 120%.
Take `COc1cc(C2CC(c3ccc(C)cc3)=NN2C(C)=O)ccc1Oc1ccnc2cc(Cl)ccc12` (stereo not given): the growth with RPMI-8226 leukemia was 83.8%; with OVCAR-5 ovarian, 92%; in the test on OVCAR-4 ovarian, -15.8% (active); with SK-OV-3 ovarian it was 13.5%; with IGROV1 ovarian it was 81.2%; in the test on OVCAR-3 ovarian it was 29.1%. Moreover, the growth in the test on HS 578T breast is 7.55% (active); in the test on NCI/ADR-RES ovarian, 54.6%; in the test with T-47D breast it was 62.2%; with BT-549 breast, 59.1%; in the test on MDA-MB-435 melanoma it was 100%; with SW-620 colon, 66.3%. Besides, the growth with MCF7 breast was 73.6%; in the test with HCT-116 colon it was 52.8%; in the test on HCC-2998 colon, 83.3%; in the test with KM12 colon, 85.3%.
Consider `CCOc1nc(-c2ccccc2)cc2c(O)c(-c3nnco3)[nH]c(=O)c12`, for which the growth in the test on RPMI-8226 leukemia was 48.3%; in the test with OVCAR-5 ovarian, 101%; in the test on OVCAR-4 ovarian, 51.5%; in the test with SK-OV-3 ovarian, 59.3%; in the test with IGROV1 ovarian, 36.7%; in the test with OVCAR-3 ovarian, 27.8%. In addition, the growth with HS 578T breast was 68%; in the test on NCI/ADR-RES ovarian it was 25.5%; in the test with T-47D breast, 2.73% (active); in the test on BT-549 breast, 41.6%; in the test with MDA-MB-435 melanoma it was 63.8%; with SW-620 colon it was 32.2%. In addition, the growth in the test on MCF7 breast was 23.3%; in the test on HCT-116 colon it was 39.7%; in the test with HCC-2998 colon, 61.5%; in the test with KM12 colon, 48.9%.
As to `CC(C)C(=O)Cc1cnccn1`, the growth with RPMI-8226 leukemia was 109%; in the test with OVCAR-5 ovarian it was 108%; in the test with OVCAR-4 ovarian, 117%; in the test with SK-OV-3 ovarian it was 116%; in the test on IGROV1 ovarian, 106%; with OVCAR-3 ovarian it was 111%. Moreover, the growth in the test with HS 578T breast was 96.4%; in the test on T-47D breast it was 109%; in the test on BT-549 breast, 110%; in the test on MDA-MB-435 melanoma, 101%; in the test on SW-620 colon it was 102%; in the test with MCF7 breast, 103%. Moreover, the results for the growth with HCT-116 colon, in the test with HCC-2998 colon and with KM12 colon were 109%, 104% and 112%, respectively.
With `Clc1cc(Cl)c(OCC#CI)cc1Cl`, the growth in the test on RPMI-8226 leukemia is 15.2%; in the test with OVCAR-5 ovarian, 101%; in the test on OVCAR-4 ovarian it was 80%; with SK-OV-3 ovarian, 102%; with IGROV1 ovarian, 45.3%; with OVCAR-3 ovarian, -61.5% (active). Also, the growth in the test with HS 578T breast is 103%; with T-47D breast, 1.86% (active); in the test on BT-549 breast, 135%; in the test with MDA-MB-435 melanoma, 55.5%; in the test with SW-620 colon it was -65.9% (active); in the test on MCF7 breast it was 9.27% (active). Further, the growth in the test on HCT-116 colon is -71.6% (active); with HCC-2998 colon it was 109%; with KM12 colon, 82.1%.
With `O=C1C2C3C=CC(O3)C2C(=O)N1Nc1ccccc1` (stereo not given), the growth is 108% with RPMI-8226 leukemia; 97.4% with OVCAR-5 ovarian; 102% in the test on OVCAR-4 ovarian; 118% with SK-OV-3 ovarian; 124% with IGROV1 ovarian; 113% in the test with OVCAR-3 ovarian. Also, the growth with HS 578T breast was 111%; with NCI/ADR-RES ovarian it was 105%; in the test with T-47D breast, 112%; in the test with BT-549 breast, 108%; in the test on MDA-MB-435 melanoma, 96.9%; in the test with SW-620 colon, 108%. Moreover, the growth in the test on MCF7 breast is 98.9%; in the test with HCT-116 colon, 106%; in the test with HCC-2998 colon, 102%; with KM12 colon it was 115%.
